From PubChem BioAssay
USP17 inh: blocks human USP17 ubiquitin-rhodamine cleavage. A8MUK1. purified USP17, Ub-rhodamine cleavage fluorescence, 3 h. inhibition, % at 50 µM. actives 6.5% (n = 47,000)
USP30 block: blocks human USP30 ubiquitin-rhodamine cleavage; inhibition, % at 25 µM; actives 5.3% (n = 47,000); AID 1645860; Q70CQ3; purified USP30, Ub-rhodamine cleavage fluorescence
USP28 block: blocks human USP28 ubiquitin-rhodamine cleavage | purified USP28, Ub-rhodamine cleavage fluorescence, 30 min | inhibition, % at 25 µM | actives 3% (n = 47,000)
Target sequence (Q96RU2 whole entry, looked up): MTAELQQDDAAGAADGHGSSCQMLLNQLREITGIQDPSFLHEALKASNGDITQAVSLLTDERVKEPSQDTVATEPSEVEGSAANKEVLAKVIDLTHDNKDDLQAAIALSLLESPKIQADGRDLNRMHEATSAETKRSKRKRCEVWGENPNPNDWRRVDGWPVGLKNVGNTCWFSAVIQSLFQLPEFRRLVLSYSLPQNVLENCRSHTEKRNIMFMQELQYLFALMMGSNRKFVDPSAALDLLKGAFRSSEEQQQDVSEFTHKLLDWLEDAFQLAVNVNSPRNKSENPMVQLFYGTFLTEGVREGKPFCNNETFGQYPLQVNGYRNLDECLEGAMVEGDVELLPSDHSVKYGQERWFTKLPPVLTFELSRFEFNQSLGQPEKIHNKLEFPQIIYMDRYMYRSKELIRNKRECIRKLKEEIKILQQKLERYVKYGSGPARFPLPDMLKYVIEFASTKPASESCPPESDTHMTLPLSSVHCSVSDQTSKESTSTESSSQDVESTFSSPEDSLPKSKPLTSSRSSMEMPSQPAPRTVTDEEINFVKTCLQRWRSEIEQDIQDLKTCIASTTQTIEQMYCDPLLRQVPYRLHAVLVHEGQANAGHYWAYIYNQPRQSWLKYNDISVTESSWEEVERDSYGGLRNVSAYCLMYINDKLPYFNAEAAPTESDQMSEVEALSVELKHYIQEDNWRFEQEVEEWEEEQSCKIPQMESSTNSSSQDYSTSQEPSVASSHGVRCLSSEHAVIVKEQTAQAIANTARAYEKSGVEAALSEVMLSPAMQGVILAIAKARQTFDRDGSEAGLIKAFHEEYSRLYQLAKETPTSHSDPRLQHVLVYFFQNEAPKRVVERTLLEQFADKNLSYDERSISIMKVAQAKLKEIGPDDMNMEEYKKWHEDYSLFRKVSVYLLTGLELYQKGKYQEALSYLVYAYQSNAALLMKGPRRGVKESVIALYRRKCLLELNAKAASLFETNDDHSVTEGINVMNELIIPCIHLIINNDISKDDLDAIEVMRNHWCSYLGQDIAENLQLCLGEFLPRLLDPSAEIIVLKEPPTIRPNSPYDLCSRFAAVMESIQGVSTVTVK
* = called active by the depositor. Rows were chosen to be rich in hits. Some 11% of all compounds tested hit in one or more screens of this group. Cut-off read from the data, not from the text of the source: active = inhibition above about 30%; inactive = the rest.

What do the screens show for `Cc1csc2nc(COC(=O)c3cccc(NC(=O)C(C)(C)C)c3)cc(=O)n12`?
USP17 inh: 0.7; USP30 block: -19.8; USP28 block: -3.5

What do the screens show for `O=C(NCc1ccc2c(c1)OCO2)c1nn(C23CC4CC(CC(C4)C2)C3)cc1[N+](=O)[O-]`?
USP17 inh: 6.5; USP30 block: 62.2*; USP28 block: 25.4

What do the screens show for `Cn1cc(-c2noc(C3(c4cccc(Cl)c4)CCOCC3)n2)cn1`?
USP17 inh: 2.6; USP30 block: 2.1; USP28 block: 5.1

Results for Cc1ccc(C(=O)c2c(-c3ccccc3)cc3ccccn23)cc1S(=O)(=O)N1CCOCC1 ?
USP17 inh: -22.5; USP30 block: -58.5; USP28 block: -2.3

What do the screens show for `CCc1nc(-c2ccc(C)c(S(=O)(=O)NCC(C)c3ccccc3)c2)no1` (centres undefined)?
USP17 inh: -1.8; USP30 block: 8.2; USP28 block: 6.2

Results for COc1ccc(-c2oc3ccc(Br)cc3c(=O)c2C)cc1[N+](=O)[O-] ?
USP17 inh: 17.8; USP30 block: 15.4; USP28 block: 6.2

What do the screens show for `CC(C)c1ccc(S(=O)(=O)N2CCCC(c3nc(-c4cccnc4)no3)C2)cc1` (centres undefined)?
USP17 inh: 51.7*; USP30 block: 82.0*; USP28 block: 21.0

How did Cc1ccccc1OCC(=O)NCC1(N2CCOCC2)CCCCC1 do in these assays?
USP17 inh: -3.5; USP30 block: -3.9; USP28 block: -3.0

Results for O=C(NCc1ccco1)c1ccc2c(=O)n(Cc3ccco3)c(=O)[nH]c2c1 ?
USP17 inh: 40.2*; USP30 block: -22.3; USP28 block: 19.6

How did O=C(NC1CCN(c2ccc(F)cc2)C1=O)c1ccc2c(c1)OCO2 (centres undefined) do in these assays?
USP17 inh: -21.2; USP30 block: -7.6; USP28 block: -7.9

What do the screens show for `COc1ccc(CN2CCCC23CCCN(C(=O)CCc2cccnc2)C3)cc1F` (centres undefined)?
USP17 inh: 41.5*; USP30 block: 96.3*; USP28 block: 92.6*

Results for COc1cc(NC(=O)Cc2cn3ccccc3n2)cc(OC)c1 ?
USP17 inh: -82.9; USP30 block: -116.3; USP28 block: -18.8

Results for CC[C@H](C)[C@H](NC(=O)[C@H]([C@@H](C)CC)N(C)C(C)=O)C(=O)N[C@H](C(=O)N[C@@H](CC(C)C)C(=O)C1(C)CO1)[C@@H](C)O (some centres undefined) ?
USP17 inh: 42.7*; USP30 block: 22.2; USP28 block: 43.1*

What do the screens show for `O=C(O)Cc1ccccc1C(=O)Nc1ccc2c(c1)CCC2`?
USP17 inh: -1.5; USP30 block: -2.4; USP28 block: -3.7

How did CCCCc1nc(SCC(=O)N2CCc3ccccc32)c2c(=O)n(C)c(=O)n(C)c2n1 do in these assays?
USP17 inh: -1.7; USP30 block: -54.3; USP28 block: 1.4

How did O=C(NCCc1ccc(F)cc1)c1cc2c([nH]c1=O)CCCC2 do in these assays?
USP17 inh: 41.8*; USP30 block: -0.8; USP28 block: -12.0

How did CCc1ccc(NC(=O)CCNc2cc(C)nc3nc(-c4cccnc4)nn23)cc1 do in these assays?
USP17 inh: 34.4*; USP30 block: -46.8; USP28 block: -41.8

How did COc1ccccc1N(C)S(=O)(=O)c1ccc(C(=O)Nc2cccc(-n3cnnn3)c2C)cc1 do in these assays?
USP17 inh: 34.7*; USP30 block: 28.2; USP28 block: 22.9

How did O=C(NC1CC1)c1nc2c(s1)CCCN2c1ncccn1 do in these assays?
USP17 inh: -1.2; USP30 block: 0.6; USP28 block: -2.7

What do the screens show for `CCOc1ccccc1N(C(=O)CCCC(=O)Nc1ccccn1)C(C(=O)NC1CCCC1)c1ccc(Cl)cc1` (centres undefined)?
USP17 inh: -0.3; USP30 block: 14.4; USP28 block: -9.1

Results for O=C(COc1ccc(-n2cnnn2)cc1)Nc1ccc(F)c(Cl)c1 ?
USP17 inh: 42.1*; USP30 block: 28.0; USP28 block: 17.5

What do the screens show for `CCOc1ccc(CNC(=O)c2cc(CN3CCOCC3)on2)cc1`?
USP17 inh: 12.0; USP30 block: 11.3; USP28 block: 5.1

What do the screens show for `CCOc1cc(C2C3=C(CC(c4ccc(OC)cc4)CC3=O)Nc3ccccc3N2C(=O)C2CC2)ccc1OCc1ccc(Cl)cc1` (centres undefined)?
USP17 inh: 6.0; USP30 block: -1.5; USP28 block: -1.6

How did O=C(Cn1c(=O)n(CCC(=O)NC2CCCC2)c(=O)c2ccccc21)Nc1ccc(Br)cc1F do in these assays?
USP17 inh: -7.5; USP30 block: -19.0; USP28 block: -12.9

Results for O=C(COc1ccc2c(=O)c(-c3ccc(Cl)cc3)c(C(F)(F)F)oc2c1)N1CCCCC1 ?
USP17 inh: -1.2; USP30 block: -8.4; USP28 block: -1.7

Results for Cc1ccc2cc(CCNC(=O)c3ccccc3Br)c(=O)[nH]c2c1 ?
USP17 inh: 47.9*; USP30 block: -13.7; USP28 block: 2.1

How did Cn1cc(CCCC(=O)NCc2cccc(Cl)c2)c2ccccc21 do in these assays?
USP17 inh: -25.5; USP30 block: -12.3; USP28 block: -4.3

What do the screens show for `COc1ccc(CNC(=O)c2ccccc2NC(=O)c2ccccc2F)cc1`?
USP17 inh: 10.0; USP30 block: 0.9; USP28 block: 0.1

How did O=C(c1ccno1)N1CCC2(C1)c1ccccc1S(=O)(=O)N2Cc1ccccc1 (centres undefined) do in these assays?
USP17 inh: -30.0; USP30 block: -132.4; USP28 block: -34.7

Results for Cc1ccc(Cl)cc1NC(=O)c1cc(-c2ccccn2)n[nH]1 ?
USP17 inh: 73.1*; USP30 block: -2.1; USP28 block: -8.2

What do the screens show for `O=C(CSc1nnc(C2CC2)n1Cc1ccccc1)Nc1ccccc1F`?
USP17 inh: 8.2; USP30 block: 21.1; USP28 block: 10.8

Results for CC(C)CNc1nc2c(cc1C(=O)NCC1CC1)CCNCC2 ?
USP17 inh: 0.1; USP30 block: 44.8*; USP28 block: 12.2

How did CCCn1c(C(=O)NCC(=O)c2ccccc2)cc2c(=O)n(C)c(=O)n(C)c21 do in these assays?
USP17 inh: 15.8; USP30 block: 19.7; USP28 block: 4.2

Results for O=C(CCn1c(=O)c2ccccc2n(Cc2ccccc2F)c1=O)N1CC=C(c2ccccc2)CC1 ?
USP17 inh: 5.3; USP30 block: 25.2; USP28 block: 2.1

How did CCCCNC(=O)C1Sc2nnc(-c3ccccc3)n2NC1c1ccccc1 (centres undefined) do in these assays?
USP17 inh: 1.1; USP30 block: 50.5*; USP28 block: 5.8

What do the screens show for `COc1ccc(C(=O)Nc2ccccc2C(=O)NCc2ccccc2)cc1`?
USP17 inh: 15.7; USP30 block: 91.7*; USP28 block: 23.4

What do the screens show for `O=C(NCc1ccco1)c1nn(C23CC4CC(CC(C4)C2)C3)cc1[N+](=O)[O-]`?
USP17 inh: -19.5; USP30 block: 2.4; USP28 block: -7.0

What do the screens show for `CCCCCC(=O)N1c2ccccc2NC2=C(C(=O)CC(c3ccco3)C2)C1c1cc(OC)c(OC)c(OC)c1` (centres undefined)?
USP17 inh: 34.3*; USP30 block: -40.2; USP28 block: 0.5

How did Cc1ccccc1-c1noc2ncnc(NCc3ccco3)c12 do in these assays?
USP17 inh: 0.1; USP30 block: 5.6; USP28 block: 7.2

Results for CCCCOc1ccc(-c2cc(C(=O)NC(C)Cc3ccccc3)c3ccccc3n2)cc1 (centres undefined) ?
USP17 inh: 7.1; USP30 block: 20.0; USP28 block: 7.0

Results for CCN1CCN(c2ccc(C(=O)OC)cc2NC(=O)/C=C/c2cccc([N+](=O)[O-])c2)CC1 ?
USP17 inh: -6.4; USP30 block: -1.7; USP28 block: -3.3
